# Source: ChEMBL document CHEMBL3988442, “University of Dundee, Small-Polar-MMV Screening Library” (2021)
# For some of these results: Measured potencies and affinities stand elsewhere.
# Columns and labels:
# Parameters in all cases: scale not given: direction of the effect not stated beside the values
# [1] = biological target: Protein translocase subunit SecA (Escherichia coli (strain K12)) (UniProt P10408); assay: Assay to Identify E. coli SecA ATPase Inhibitors; format: functional; settings: 30 µM
# [2] = biological target: T1, Ubiquitin-activating enzyme e1, putative (Leishmania donovani (strain BPK282A1)) (UniProt E9BSI1); assay: Leishmania donovani Ubiquitin Activating Enzyme (LdE1); format: functional; settings: 30 µM
# T1 sequence (whole entry): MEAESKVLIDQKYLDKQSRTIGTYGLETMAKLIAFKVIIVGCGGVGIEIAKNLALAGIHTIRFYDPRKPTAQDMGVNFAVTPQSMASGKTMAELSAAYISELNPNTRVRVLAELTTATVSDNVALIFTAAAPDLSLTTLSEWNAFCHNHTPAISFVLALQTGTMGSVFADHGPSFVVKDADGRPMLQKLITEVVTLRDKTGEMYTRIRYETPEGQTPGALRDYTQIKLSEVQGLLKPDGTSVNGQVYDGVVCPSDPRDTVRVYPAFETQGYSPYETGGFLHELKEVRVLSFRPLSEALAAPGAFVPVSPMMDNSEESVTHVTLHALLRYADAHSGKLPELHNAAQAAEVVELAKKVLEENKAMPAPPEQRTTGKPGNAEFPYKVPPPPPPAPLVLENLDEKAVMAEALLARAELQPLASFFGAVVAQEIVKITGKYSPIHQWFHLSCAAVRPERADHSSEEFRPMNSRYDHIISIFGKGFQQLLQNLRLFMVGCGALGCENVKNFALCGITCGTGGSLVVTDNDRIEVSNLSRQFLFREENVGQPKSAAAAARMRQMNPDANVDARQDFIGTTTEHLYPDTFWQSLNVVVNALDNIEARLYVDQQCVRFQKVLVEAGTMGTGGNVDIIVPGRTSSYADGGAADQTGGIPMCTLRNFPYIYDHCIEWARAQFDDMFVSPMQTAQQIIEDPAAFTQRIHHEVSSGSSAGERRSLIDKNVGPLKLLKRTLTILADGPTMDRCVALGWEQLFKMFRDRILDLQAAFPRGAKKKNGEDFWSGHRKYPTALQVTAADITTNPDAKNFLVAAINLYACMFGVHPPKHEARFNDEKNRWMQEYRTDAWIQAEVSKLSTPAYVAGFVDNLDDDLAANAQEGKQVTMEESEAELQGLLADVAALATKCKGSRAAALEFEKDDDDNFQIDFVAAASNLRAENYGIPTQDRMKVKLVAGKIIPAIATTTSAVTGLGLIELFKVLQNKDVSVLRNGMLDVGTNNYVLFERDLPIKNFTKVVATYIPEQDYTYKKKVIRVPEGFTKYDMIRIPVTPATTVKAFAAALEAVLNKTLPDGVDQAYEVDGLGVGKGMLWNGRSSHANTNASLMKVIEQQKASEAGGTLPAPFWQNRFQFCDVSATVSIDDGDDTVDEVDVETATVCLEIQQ
# [3] = biological target: AMP-activated protein kinase, AMPK (Homo sapiens) (UniProt P54646+O43741+P54619+Q9UGJ0+Q9Y478+Q13131+Q9UGI9); assay: AMP-dependent Kinase enzyme assay. An in vitro enzyme assay that detects ADP turnover that is directly proportional to AMPK activity. This uses naive AMPK that is activated during the assay with MK-8722; format: functional; settings: 30 µM
# [4] = biological target: Sialic acid-binding Ig-like lectin 9 (Homo sapiens) (UniProt Q9Y336); assay: Hs-Siglec9 ALPHAscreen SOP 20170721; settings: 10 µM
# [5] = system: Trypanosoma cruzi; assay: Trypanosoma cruzi phosphomannomutase and mannose-1-phosphate guanylyltransferase assay; format: functional; settings: 10 µM
# [6] = biological target: T2, Arginase-2, mitochondrial (Homo sapiens) (UniProt P78540); assay: in vitro enzyme assay to detect the production of urea directly proportional to the activity of Arginase II; format: functional; settings: 33.3 µM; also: in the data most compounds retested in dose-response had high values
# T2 sequence (whole entry): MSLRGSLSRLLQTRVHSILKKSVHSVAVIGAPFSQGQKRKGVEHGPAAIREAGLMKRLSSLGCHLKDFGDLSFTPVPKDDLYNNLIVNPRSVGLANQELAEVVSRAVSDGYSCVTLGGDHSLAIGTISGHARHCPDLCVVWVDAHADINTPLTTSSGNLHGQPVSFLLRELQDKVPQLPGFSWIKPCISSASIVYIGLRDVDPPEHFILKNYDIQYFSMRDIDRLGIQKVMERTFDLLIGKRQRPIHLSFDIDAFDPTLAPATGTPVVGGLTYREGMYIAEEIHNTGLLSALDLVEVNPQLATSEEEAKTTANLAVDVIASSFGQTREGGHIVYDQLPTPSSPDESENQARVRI
# [7] = biological target: T3, Proteasome subunit beta (Trypanosoma cruzi) (UniProt O96673); assay: Trypanosoma cruzi proteasome chymotrypsin-like activity (TcProtChymo) assay.; also: in the data most compounds retested in dose-response had high values; format: functional; settings: 9.37 µM
# T3 sequence (whole entry): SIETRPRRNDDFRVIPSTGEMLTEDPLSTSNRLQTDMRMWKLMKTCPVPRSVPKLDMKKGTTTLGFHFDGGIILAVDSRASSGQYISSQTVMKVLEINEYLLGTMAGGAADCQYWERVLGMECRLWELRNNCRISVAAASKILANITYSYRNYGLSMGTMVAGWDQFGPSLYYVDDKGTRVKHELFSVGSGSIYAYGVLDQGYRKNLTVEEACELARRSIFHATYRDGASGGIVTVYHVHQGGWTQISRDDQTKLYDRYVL
# [8] = species on record: Homo sapiens; assay: To identify inhibition of the IFN signalling (Jak-Stat) pathway via expression of an eGFP reporter gene under the control of an IFN-stimulated response element (ISRE) containing MxA promoter.; format: functional; settings: 30 µM
# [9] = biological target: T4, Tyrosyl-tRNA synthetase, putative (Trypanosoma cruzi (strain CL Brener)) (UniProt Q4DSP6); assay: Trypanosoma cruzi tyrosyl tRNA synthetase (TcYRS) _High Tyrosine SOP; format: functional; settings: 30 µM; also: in the data most compounds retested in dose-response had high values
# T4 sequence (whole entry): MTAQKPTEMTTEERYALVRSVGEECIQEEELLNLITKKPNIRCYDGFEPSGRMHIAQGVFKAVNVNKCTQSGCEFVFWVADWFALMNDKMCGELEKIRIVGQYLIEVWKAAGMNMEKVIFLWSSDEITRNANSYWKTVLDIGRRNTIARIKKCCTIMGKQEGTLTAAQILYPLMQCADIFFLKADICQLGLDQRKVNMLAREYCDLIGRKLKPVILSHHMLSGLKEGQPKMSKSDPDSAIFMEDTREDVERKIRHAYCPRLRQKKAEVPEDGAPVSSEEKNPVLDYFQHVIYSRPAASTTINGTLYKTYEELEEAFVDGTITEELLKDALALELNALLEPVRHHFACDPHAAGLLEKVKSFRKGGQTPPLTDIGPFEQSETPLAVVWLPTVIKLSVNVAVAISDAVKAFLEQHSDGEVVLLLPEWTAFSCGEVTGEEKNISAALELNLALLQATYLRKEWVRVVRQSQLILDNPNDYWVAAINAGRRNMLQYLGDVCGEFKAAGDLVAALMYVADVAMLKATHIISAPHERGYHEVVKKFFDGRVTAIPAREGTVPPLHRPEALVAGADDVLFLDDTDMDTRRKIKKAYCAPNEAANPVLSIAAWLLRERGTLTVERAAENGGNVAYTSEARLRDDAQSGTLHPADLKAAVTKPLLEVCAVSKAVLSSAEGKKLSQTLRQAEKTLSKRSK
# [10] = biological target: T4, Tyrosyl-tRNA synthetase, putative (Trypanosoma cruzi (strain CL Brener)); assay: Trypanosoma cruzi tyrosyl tRNA synthetase (TcYRS) SOP; format: functional; settings: 30 µM
# [11] = biological target: Chromo domain-containing protein 1 (Saccharomyces cerevisiae (strain ATCC 204508 / S288c) (Baker's yeast)) (UniProt P32657); assay: ScCHD-1 Enzyme Inhibition Assay; format: functional; settings: 30 µM; also: in the data most compounds retested in dose-response had high values
# Chromo domain-containing protein 1 (Saccharomyces cerevisiae (strain ATCC 204508 / S288c) (Baker's yeast)), sequence (P32657 whole entry, the tested form may be a part): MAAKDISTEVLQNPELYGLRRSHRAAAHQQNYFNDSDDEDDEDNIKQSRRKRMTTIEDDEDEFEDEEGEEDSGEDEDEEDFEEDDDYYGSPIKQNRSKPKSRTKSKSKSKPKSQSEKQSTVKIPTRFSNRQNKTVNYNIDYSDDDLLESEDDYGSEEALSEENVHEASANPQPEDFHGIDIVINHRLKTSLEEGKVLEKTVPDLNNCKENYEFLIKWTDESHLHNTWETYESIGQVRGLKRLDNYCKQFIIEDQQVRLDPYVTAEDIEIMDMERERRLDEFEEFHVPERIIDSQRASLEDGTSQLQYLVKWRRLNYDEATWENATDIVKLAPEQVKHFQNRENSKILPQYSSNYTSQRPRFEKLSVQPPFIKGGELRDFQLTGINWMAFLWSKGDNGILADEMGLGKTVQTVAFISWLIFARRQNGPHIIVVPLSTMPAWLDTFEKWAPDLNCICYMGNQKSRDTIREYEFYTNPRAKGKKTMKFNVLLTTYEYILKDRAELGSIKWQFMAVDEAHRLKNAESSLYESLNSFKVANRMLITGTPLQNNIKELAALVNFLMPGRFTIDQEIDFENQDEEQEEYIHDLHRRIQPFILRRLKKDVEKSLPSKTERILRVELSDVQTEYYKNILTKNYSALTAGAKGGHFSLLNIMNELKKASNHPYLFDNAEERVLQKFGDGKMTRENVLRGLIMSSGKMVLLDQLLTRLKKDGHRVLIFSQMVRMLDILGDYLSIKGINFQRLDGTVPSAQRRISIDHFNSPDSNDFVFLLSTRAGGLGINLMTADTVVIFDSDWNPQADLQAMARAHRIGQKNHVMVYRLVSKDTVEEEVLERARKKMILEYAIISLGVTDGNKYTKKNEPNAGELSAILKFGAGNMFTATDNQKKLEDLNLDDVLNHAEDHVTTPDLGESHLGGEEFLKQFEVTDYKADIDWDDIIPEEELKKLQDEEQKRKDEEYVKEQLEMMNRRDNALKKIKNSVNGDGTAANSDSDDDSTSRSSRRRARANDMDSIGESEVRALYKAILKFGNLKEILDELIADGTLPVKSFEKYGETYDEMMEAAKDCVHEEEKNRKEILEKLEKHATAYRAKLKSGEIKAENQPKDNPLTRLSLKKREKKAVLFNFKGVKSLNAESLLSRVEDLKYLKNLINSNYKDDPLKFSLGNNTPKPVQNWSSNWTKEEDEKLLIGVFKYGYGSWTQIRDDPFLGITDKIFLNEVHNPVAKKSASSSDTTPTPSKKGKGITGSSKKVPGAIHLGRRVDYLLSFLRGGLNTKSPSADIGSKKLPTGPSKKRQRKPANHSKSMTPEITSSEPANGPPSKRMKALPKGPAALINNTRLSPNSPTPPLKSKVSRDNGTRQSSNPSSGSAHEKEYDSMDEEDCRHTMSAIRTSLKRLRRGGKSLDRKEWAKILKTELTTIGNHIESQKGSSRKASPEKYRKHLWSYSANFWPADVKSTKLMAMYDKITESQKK
# Sialic acid-binding Ig-like lectin 9 (Homo sapiens), sequence (Q9Y336 whole entry): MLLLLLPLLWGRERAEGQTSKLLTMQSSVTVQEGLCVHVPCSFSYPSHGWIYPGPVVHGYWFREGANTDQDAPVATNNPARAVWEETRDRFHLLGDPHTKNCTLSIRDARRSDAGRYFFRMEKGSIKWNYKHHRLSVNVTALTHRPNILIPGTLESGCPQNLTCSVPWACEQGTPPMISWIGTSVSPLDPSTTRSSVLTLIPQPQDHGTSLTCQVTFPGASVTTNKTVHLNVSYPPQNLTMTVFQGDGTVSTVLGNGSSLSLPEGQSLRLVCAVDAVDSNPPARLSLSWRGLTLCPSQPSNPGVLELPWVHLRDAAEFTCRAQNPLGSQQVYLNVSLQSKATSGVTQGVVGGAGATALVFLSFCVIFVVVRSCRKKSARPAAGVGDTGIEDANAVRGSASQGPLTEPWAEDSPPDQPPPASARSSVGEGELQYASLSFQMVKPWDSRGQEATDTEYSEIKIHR
# Protein translocase subunit SecA (Escherichia coli (strain K12)), sequence (P10408 whole entry): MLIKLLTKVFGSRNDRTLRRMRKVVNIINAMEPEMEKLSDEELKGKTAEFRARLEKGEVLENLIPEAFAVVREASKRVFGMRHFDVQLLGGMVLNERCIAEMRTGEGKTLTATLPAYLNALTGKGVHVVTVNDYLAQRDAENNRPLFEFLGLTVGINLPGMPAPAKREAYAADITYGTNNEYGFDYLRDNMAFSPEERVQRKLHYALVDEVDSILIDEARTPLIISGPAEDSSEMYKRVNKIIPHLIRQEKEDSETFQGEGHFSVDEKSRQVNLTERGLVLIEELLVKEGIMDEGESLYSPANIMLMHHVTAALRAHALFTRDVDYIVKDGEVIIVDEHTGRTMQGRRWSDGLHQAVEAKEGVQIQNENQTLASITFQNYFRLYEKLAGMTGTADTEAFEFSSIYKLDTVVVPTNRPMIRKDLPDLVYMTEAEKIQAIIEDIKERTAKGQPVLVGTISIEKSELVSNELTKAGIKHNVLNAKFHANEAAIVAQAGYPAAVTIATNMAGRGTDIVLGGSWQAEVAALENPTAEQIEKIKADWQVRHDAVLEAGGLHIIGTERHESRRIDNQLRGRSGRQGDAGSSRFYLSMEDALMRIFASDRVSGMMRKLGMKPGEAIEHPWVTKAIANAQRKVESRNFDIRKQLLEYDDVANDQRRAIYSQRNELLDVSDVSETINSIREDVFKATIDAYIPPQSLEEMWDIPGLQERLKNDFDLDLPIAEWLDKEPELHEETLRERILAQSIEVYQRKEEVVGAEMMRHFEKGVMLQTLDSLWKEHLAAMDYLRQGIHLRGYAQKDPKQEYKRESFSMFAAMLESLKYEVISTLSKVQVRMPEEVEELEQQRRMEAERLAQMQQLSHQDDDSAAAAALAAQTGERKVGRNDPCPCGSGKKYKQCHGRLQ
Compound,Percent Effect [1],Percent Effect [2],Percent Effect [3],Percent Effect [4],Percent Effect [5],Percent Effect [6],Percent Effect [7],Percent Effect [8],Percent Effect [9],Percent Effect [10],Percent Effect [11]
CCNC(=O)N1CCCCC1CCO (stereo not given),1.22%,8.11%,-0.623%,17.1%,5.99%,6.67%,-0.69%,-3.81%,0.529%,7.32%,-10.1%
COCc1nc(C(=O)N2CCCCC2Cn2cccn2)cs1 (stereo not given),-1.64%,-7.89%,-1.7%,-2.08%,6.82%,-3.24%,-0.761%,-20.6%,0.493%,3.7%,3.28%
Fc1ccc(CCN2CCC(c3nnc(-c4cccnc4)o3)CC2)cc1,-1.2%,1.35%,6.27%,-6.66%,-0.988%,-5.8%,18.9%,19.1%,3.23%,9.09%,-14%
Cc1cc2c(cc1C)C(NCc1nnc3n1CCCCC3)CCCO2 (stereo not given),0.0306%,2.7%,-8.53%,10.2%,6.94%,17.1%,0.944%,-23.2%,2.15%,6.17%,-5.02%
CC(O)CN1CCN(C(=O)c2ccc3c(c2)COC3)CC1 (stereo not given),-5%,10.1%,-4.14%,3.8%,6.14%,-4.18%,3.19%,-12.6%,4.43%,16.5%,-13.8%
Fc1ccc(CN2CCO[C@H]3[C@H](OCC4CC4)CC[C@@H]32)cc1,-2.57%,-2.67%,3.82%,0.245%,4.83%,-41.4%,8.89%,-14.2%,2.08%,-30%,-4.58%
CCc1nc(CN2CCCN(Cc3cnn(C)c3)CC2)no1,2.29%,5.48%,-1.06%,0.0732%,-2.35%,0%,17.2%,3.79%,4.3%,12.5%,-13.7%
OC1(CN2CCCC2)CCCN(Cc2ccc(F)cc2Cl)C1 (stereo not given),-2.56%,0%,-4.18%,-3.78%,-7.5%,3.12%,12%,5.3%,3.83%,11.1%,-3.94%
O=C1[C@@H]2CCN(Cc3ccncc3)C[C@@H]2OCCN1c1ccccc1,-4.52%,8%,4.63%,0.633%,4.33%,-3.5%,15.6%,-13.1%,8.51%,14.1%,-5.17%
O=C(Cn1cc(I)cn1)N1CCc2ccccc2C1,0.654%,-12%,6.11%,2.56%,-2.55%,-10%,6.1%,2.17%,2.12%,-2.56%,-2.67%
Cc1cc(CN2CCN(C(=O)Nc3cccnc3)CC2)on1,-2.38%,15.8%,-3.05%,8.98%,-2.63%,4.6%,4.51%,-11.1%,6.37%,17.1%,-2.69%
Cc1ccc(=O)n(CC2(O)CCN(Cc3cnc(C)nc3)CC2)n1,-6.32%,6.76%,4.75%,-1.5%,-2.96%,-3.48%,11.9%,17.5%,-1.07%,3.9%,5.12%
CN(C)C(=O)NC1COC2(CCN(Cc3nccn3C)CC2)C1 (stereo not given),0.893%,5.2%,-3.63%,0.435%,-7.2%,5.81%,11.3%,-0.051%,5.29%,6.41%,0.228%
Cc1nn(CC(C)C)c(N(C)C)c1CNCc1cccnc1N(C)C,-4.49%,5.41%,-8.59%,3.17%,-9.34%,-6.41%,7.75%,6.14%,1.48%,3.7%,-5.66%
CN(CC1(O)CCCN(c2ccccn2)C1)C(=O)Cc1ccsc1 (stereo not given),-5.09%,4.05%,12%,3.61%,-0.198%,-1.62%,-2.18%,-8.8%,6.45%,9.09%,3.9%
Cc1noc(C)c1CN1CC[C@H]2OCC[C@@H](C(=O)NCC3CC3)[C@@H]2C1,-4.39%,2.67%,1.83%,6.75%,-1.54%,-25.3%,8.21%,-17.4%,0%,12.5%,-5.06%
COCCN1CCC(Cc2cncc(-c3ccc(C(=O)O)cc3)n2)C1 (stereo not given),-5.18%,1.35%,42.5%,-3.43%,-3.75%,-2.55%,3.43%,12.6%,1.07%,1.3%,-3.54%
COc1ccc(CN2CCOC3(CCCN(c4nnc(C)o4)C3)C2)cc1 (stereo not given),-4.63%,-2.74%,-4.05%,6.97%,5.75%,2%,10.4%,-9.72%,4.17%,-1.24%,-4.74%
COc1ccccc1C(=O)NC(C)CC(=O)O (stereo not given),-6.61%,11.4%,1.36%,-1.14%,1.74%,1.07%,2.92%,12.6%,5.21%,15.2%,-12.9%
O=C1N(c2ccc(F)cc2)Cc2nc(=O)n(Cc3cccc(Cl)c3)n21,0.397%,-4%,8.75%,4.81%,-5.11%,-3.35%,5.36%,-6.59%,-5.29%,-2.56%,-4.31%
